Results reported in PubChem BioAssay (EPA / NIEHS).
Results filed as inconclusive are left out. The source made the active and inactive calls. The calls were made as follows, unless noted: active = hit-call score of the fitted dose curve at least 0.9, where 1 is the maximum; inactive = score below 0.9.

Columns and labels:
[1] = target: Glucocorticoid receptor (Homo sapiens) (UniProt P04150); assay: ATG_GR_TRANS: Attagene TRANS-FACTORIAL HepG2 Assay for human Glucocorticoid Receptor (GR) (AID 2282978; active = hit-call score of the fitted dose curve at least 0.9, where 1 is the maximum;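 also: activators score as hits since higher reporter transcript over DMSO is fitted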); details: HepG2 Attagene TRANS GR reporter, mRNA transcription
Procedure, shortened: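 Reporter transcript levels, detected by fluorescence after RT-PCR and capillary electrophoresis, served as the endpoint. HepG2 cells bearing transfected GAL4-UAS reporters responsive to NR-GAL4 chimeras were incubated with compound 24 h; DMSO defined baseline.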

[2] = target: Oxysterols receptor LXR-alpha (Homo sapiens) (UniProt Q13133); assay: ATG_LXRa_TRANS: Attagene TRANS-FACTORIAL HepG2 Assay for human Liver X Receptor alpha (LXRa) (AID 2282980; active = hit-call score of the fitted dose curve at least 0.9, where 1 is the maximum); details: HepG2 Attagene TRANS reporter, LXRa transactivation
Procedure, shortened: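 Chemical-induced reporter mRNA measured by RT-PCR with fluorescent labelling and capillary electrophoresis after 24 h dosing of transiently transfected HepG2 cells expressing exogenous NR-Gal4 chimeras; increases scored against DMSO baseline.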

[3] = target: Oxysterols receptor LXR-beta (Homo sapiens) (UniProt P55055); assay: ATG_LXRb_TRANS: Attagene TRANS-FACTORIAL HepG2 Assay for human Liver X Receptor beta (LXRb) (AID 2282981; active = hit-call score of the fitted dose curve at least 0.9, where 1 is the maximum); details: HepG2 Attagene TRANS GAL4-LXRb reporter, mRNA
Procedure, shortened: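 HepG2 cells transiently transfected with GAL4-UAS reporter units for chimeric NR-Gal4 proteins, dosed for 24 h. Reporter transcripts measured by RT-PCR and capillary electrophoresis; gain-of-signal fitting relative to DMSO.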

[4] = target: Hepatocyte nuclear factor 4-alpha (Homo sapiens) (UniProt P41235); assay: ATG_HNF4a_TRANS: Attagene TRANS-FACTORIAL HepG2 Assay for human Hepatocyte Nuclear Factor 4 alpha (HNF4a) (AID 2282982; active = hit-call score of the fitted dose curve at least 0.9, where 1 is the maximum); details: HepG2 HNF4a transactivation reporter, mRNA readout
Procedure, shortened: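 HepG2 cells transiently transfected with HNF4a-Gal4 chimera and GAL4-UAS reporter units, dosed for 24 h. Reporter mRNA measured by RT-PCR, fluorescent primer extension and capillary electrophoresis; gain-of-signal fitted relative to DMSO.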

[5] = ATG_M_06_TRANS: Attagene TRANS-FACTORIAL HepG2 Assay for M06 Transcription Factor (Internal Marker) (AID 2282983; active = hit-call score of the fitted dose curve at least 0.9, where 1 is the maximum); details: HepG2 Attagene TRANS M06 internal marker reporter
Procedure, shortened: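 Cells: HepG2, transient multi-reporter transfection. Exposure: 24 h. Detection: RT-PCR, 6-FAM labelling, HpaI digestion (2 h, 37 °C), capillary electrophoresis. Baseline: DMSO.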

[6] = target: Nuclear receptor subfamily 4 group A member 2 (Homo sapiens) (UniProt P43354); assay: ATG_NURR1_TRANS: Attagene TRANS-FACTORIAL HepG2 Assay for human Nuclear Receptor Related Protein 1 (NURR1) (AID 2282985; active = hit-call score of the fitted dose curve at least 0.9, where 1 is the maximum); details: HepG2 Attagene TRANS reporter, mRNA readout
Procedure, shortened: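 HepG2 cells transiently transfected with NURR1-Gal4 chimera and GAL4-UAS reporter units; after 24 hr compound exposure, reporter mRNA quantified by RT-PCR and capillary electrophoresis; gain of signal fitted against DMSO.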

[7] = target: Transcriptional activator Myb (Homo sapiens) (UniProt P10242); assay: ATG_Myb_CIS: Attagene CIS-FACTORIAL HepG2 Assay for human Myeloblastosis (Myb) Proto-Oncogene Transcription Factor (AID 2282986); details: HepG2 Attagene CIS-FACTORIAL Myb reporter transcription; actives raise or lower the signal
Procedure, shortened: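 Transiently transfected HepG2 cells, treated 24 h. Reporter mRNA quantified by RT-PCR/capillary electrophoresis; bidirectional fit relative to DMSO.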

[8] = target: Nuclear respiratory factor 1 (Homo sapiens) (UniProt Q16656); assay: ATG_NRF1_CIS: Attagene CIS-FACTORIAL HepG2 Assay for human Nuclear Respiratory Factor 1 (NRF1) Orphan Gene (AID 2282987); details: HepG2 NRF1 cis-element reporter, Attagene multiplex; actives raise or lower the signal
Procedure, shortened: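 Cells (HepG2, transient MRTU transfection) are exposed to compound for 24 h, then RNA isolated and reporter mRNA amplified and fluorescently labelled. Fragments are separated by capillary electrophoresis; signal change is fitted bidirectionally relative to DMSO.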

[9] = ATG_NFI_CIS: Attagene CIS-FACTORIAL HepG2 Assay for human Nuclear Factor I (NFI) (AID 2282989); details: HepG2 cis-regulatory reporter, NFI response element transcription; actives raise or lower the signal
Procedure, shortened: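 Read-out: reporter mRNA via RT-PCR plus capillary electrophoresis with fluorescence detection. Transiently transfected HepG2 (endogenous TF activity on cis promoters), 24 h compound exposure; gain or loss of signal fitted against DMSO.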

[10] = target: Myc proto-oncogene protein (Homo sapiens) (UniProt P01106); assay: ATG_Myc_CIS: Attagene CIS-FACTORIAL HepG2 Assay for human Myelocytomatosis (Myc) Proto-Oncogene Transcription Factor (AID 2282990); details: HepG2, Attagene cis-reporter transcription factor activity; actives raise or lower the signal
Procedure, shortened: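 Transiently transfected HepG2 cells bearing cis-promoter reporter units for endogenous transcription factors; 24 h exposure. Reporter mRNA measured by RT-PCR, 6-FAM primer extension, HpaI cut and capillary electrophoresis; bidirectional fit relative to DMSO.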

[11] = ATG_NRF2_ARE_CIS: Attagene CIS-FACTORIAL HepG2 Assay for human Nuclear Factor Erythroid 2 Related Factor 2 (NFR2) response to Antioxidant Response Elements (ARE) (AID 2282992); details: HepG2 Attagene ARE/NRF2 reporter, transcription factor activity; actives raise or lower the signal;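 as to AC50: reporter mRNA level measured by RT-PCR and capillary electrophoresis fluorescence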
Procedure, shortened: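 Cis-factorial assay: transfected HepG2 reporter library, 24 h dosing, mRNA readout via RT-PCR/CE; DMSO-referenced bidirectional analysis.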

[12] = ATG_Oct_MLP_CIS: Attagene CIS-FACTORIAL HepG2 Assay for human Octamer-Binding Transcription Factor (Oct) (AID 2282993); details: HepG2 Attagene cis-factorial Oct reporter, mRNA; actives raise or lower the signal
Procedure, shortened: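 Read-out: reporter mRNA via RT-PCR plus capillary electrophoresis of 6-FAM-labelled fragments. Transiently transfected HepG2, 24 h exposure, endogenous TF activity on cis elements. Gain or loss of signal fitted relative to DMSO.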

[13] = target: Cellular tumor antigen p53 (Homo sapiens) (UniProt P04637); assay: ATG_p53_CIS: Attagene CIS-FACTORIAL HepG2 Assay for human p53 Transcription Factor (AID 2282994); details: HepG2 p53 cis-element reporter, Attagene mRNA; actives raise or lower the signal
Procedure, shortened: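 Using HepG2 hepatoma cells carrying cis-acting multiplexed reporters, mRNA induction is detected after a 24 h exposure. Gain- and loss-of-signal responses are fitted relative to DMSO-treated cells.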

[14] = ATG_M_32_TRANS: Attagene TRANS-FACTORIAL HepG2 Assay for M32 Transcription Factor (Internal Marker) (AID 2282984; active = hit-call score of the fitted dose curve at least 0.9, where 1 is the maximum;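 also: transcript level of a background control reporter unit measured by RT-PCR and capillary electrophoresis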); details: HepG2 Attagene TRANS M32 internal marker reporter
Procedure, shortened: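 HepG2 cells transiently transfected with GAL4-UAS reporter units, dosed for 24 hours. Reporter mRNA quantified by RT-PCR, 6-FAM labelling, HpaI digestion and capillary electrophoresis; internal-marker signal fitted upward relative to DMSO.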

[15] = ATG_NF_kB_CIS: Attagene CIS-FACTORIAL HepG2 Assay for human Nuclear Factor Kappa B (NF-kB) (AID 2282991); details: HepG2 Attagene cis-factorial NF-kB reporter mRNA; actives raise or lower the signal
Procedure, shortened: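 Measures mRNA induction of an NF-kB-responsive cis-element reporter in HepG2 cells transfected with multiple reporter units, sampled 24 h post-dosing; quantified by fluorescence after RT-PCR and capillary electrophoresis, fitted for activation or inhibition against DMSO.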

[16] = target: Bile acid receptor (Homo sapiens) (UniProt Q96RI1); assay: ATG_FXR_TRANS: Attagene TRANS-FACTORIAL HepG2 Assay for Farnesoid X Receptor (FXR) (AID 2282979; active = hit-call score of the fitted dose curve at least 0.9, where 1 is the maximum;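 also: hits raise reporter mRNA above DMSO so AC50 marks FXR activation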); details: HepG2 Attagene TRANS FXR-GAL4 reporter transcription
Procedure, shortened: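 Reporter transcripts from transfected HepG2 cells were measured 24 h after dosing, using RT-PCR with capillary electrophoresis of 6-FAM-labelled fragments. The read-out reflects activity of exogenous FXR-Gal4 chimera on GAL4-UAS units, with induction relative to DMSO.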

Measured: AC50

Glucocorticoid receptor (Homo sapiens), sequence (P04150 whole entry, looked up, the tested form may be a part): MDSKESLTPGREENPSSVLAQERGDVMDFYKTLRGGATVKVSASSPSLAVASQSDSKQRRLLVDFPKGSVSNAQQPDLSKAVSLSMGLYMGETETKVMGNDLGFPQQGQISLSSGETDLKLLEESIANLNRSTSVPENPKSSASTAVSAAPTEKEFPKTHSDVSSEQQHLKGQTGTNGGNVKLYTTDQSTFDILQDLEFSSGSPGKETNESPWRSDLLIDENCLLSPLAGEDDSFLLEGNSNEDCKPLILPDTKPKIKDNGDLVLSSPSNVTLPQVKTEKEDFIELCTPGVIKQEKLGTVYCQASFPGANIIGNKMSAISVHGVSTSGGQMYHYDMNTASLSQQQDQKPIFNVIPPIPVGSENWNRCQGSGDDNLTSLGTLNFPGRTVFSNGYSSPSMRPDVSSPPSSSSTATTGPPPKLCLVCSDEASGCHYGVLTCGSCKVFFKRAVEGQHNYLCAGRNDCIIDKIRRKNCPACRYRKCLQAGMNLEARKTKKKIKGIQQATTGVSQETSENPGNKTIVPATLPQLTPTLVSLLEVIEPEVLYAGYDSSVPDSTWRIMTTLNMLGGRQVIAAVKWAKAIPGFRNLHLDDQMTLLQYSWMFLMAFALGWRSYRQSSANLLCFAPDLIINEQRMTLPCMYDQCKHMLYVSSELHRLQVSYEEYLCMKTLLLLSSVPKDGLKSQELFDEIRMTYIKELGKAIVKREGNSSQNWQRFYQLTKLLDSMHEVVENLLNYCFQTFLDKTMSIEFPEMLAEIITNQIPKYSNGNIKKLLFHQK
Nuclear respiratory factor 1 (Homo sapiens), sequence (Q16656 whole entry, looked up, the tested form may be a part): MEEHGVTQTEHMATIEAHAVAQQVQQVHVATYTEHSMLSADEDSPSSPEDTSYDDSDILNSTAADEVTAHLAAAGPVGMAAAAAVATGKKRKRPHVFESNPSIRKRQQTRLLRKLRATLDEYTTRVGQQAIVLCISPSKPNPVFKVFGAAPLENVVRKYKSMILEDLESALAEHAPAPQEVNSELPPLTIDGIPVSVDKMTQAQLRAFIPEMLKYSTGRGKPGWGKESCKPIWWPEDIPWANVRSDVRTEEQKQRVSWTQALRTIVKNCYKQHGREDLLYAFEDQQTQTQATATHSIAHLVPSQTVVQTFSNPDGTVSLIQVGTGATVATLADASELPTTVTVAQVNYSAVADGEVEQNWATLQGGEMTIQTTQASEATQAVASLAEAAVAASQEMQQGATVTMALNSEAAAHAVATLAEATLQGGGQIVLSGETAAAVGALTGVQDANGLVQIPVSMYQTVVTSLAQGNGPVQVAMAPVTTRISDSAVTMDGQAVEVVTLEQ
Oxysterols receptor LXR-beta (Homo sapiens), sequence (P55055 whole entry, looked up, the tested form may be a part): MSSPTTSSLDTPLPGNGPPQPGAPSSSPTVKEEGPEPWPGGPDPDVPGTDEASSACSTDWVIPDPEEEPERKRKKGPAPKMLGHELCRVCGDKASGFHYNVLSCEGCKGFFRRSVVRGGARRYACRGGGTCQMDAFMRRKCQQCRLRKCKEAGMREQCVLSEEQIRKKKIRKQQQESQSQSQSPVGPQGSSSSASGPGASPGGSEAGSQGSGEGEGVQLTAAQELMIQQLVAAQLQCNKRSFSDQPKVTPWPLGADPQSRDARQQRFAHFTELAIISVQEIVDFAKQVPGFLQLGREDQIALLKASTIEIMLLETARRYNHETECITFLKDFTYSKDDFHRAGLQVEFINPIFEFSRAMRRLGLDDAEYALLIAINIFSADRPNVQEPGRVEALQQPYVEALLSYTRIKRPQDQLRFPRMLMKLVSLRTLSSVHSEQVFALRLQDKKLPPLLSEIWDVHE
Oxysterols receptor LXR-alpha (Homo sapiens), sequence (Q13133 whole entry, looked up, the tested form may be a part): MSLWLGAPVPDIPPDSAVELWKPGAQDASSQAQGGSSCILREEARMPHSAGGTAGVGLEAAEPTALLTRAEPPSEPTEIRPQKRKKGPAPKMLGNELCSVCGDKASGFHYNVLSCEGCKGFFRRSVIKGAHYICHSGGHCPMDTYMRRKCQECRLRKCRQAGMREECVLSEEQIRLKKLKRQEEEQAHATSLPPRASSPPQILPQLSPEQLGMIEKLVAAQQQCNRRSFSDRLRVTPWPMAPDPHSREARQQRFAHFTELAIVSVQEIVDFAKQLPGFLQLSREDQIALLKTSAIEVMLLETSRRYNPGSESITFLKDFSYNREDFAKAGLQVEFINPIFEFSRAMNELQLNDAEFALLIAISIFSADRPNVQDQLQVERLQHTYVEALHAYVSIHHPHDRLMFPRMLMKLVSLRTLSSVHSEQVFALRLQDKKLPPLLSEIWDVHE
Cellular tumor antigen p53 (Homo sapiens), sequence (P04637 whole entry, looked up): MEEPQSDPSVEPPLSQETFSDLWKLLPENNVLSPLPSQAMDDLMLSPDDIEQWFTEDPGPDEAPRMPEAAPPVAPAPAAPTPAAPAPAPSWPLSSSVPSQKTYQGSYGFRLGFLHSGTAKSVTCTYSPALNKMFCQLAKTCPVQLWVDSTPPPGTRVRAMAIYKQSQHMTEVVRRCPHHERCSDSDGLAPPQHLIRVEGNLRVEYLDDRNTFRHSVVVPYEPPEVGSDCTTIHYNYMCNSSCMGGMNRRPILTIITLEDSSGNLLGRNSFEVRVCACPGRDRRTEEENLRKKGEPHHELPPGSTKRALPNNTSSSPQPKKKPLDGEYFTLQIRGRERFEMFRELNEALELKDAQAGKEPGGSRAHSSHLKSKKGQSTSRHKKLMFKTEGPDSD
Hepatocyte nuclear factor 4-alpha (Homo sapiens), sequence (P41235 whole entry, looked up, the tested form may be a part): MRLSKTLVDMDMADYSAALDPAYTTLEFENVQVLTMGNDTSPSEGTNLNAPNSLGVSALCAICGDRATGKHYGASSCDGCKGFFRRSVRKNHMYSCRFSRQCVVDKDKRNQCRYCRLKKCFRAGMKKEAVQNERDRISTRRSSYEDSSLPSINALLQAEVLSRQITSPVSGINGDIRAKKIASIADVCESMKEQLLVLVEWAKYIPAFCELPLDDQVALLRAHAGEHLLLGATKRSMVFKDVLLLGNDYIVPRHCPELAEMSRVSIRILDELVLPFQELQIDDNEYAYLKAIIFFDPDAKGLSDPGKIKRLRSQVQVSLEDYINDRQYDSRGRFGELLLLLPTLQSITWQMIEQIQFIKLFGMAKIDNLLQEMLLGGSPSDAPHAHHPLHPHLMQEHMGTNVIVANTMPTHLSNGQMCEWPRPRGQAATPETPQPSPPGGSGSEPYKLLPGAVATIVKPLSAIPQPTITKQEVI
Nuclear receptor subfamily 4 group A member 2 (Homo sapiens), sequence (P43354 whole entry, looked up, the tested form may be a part): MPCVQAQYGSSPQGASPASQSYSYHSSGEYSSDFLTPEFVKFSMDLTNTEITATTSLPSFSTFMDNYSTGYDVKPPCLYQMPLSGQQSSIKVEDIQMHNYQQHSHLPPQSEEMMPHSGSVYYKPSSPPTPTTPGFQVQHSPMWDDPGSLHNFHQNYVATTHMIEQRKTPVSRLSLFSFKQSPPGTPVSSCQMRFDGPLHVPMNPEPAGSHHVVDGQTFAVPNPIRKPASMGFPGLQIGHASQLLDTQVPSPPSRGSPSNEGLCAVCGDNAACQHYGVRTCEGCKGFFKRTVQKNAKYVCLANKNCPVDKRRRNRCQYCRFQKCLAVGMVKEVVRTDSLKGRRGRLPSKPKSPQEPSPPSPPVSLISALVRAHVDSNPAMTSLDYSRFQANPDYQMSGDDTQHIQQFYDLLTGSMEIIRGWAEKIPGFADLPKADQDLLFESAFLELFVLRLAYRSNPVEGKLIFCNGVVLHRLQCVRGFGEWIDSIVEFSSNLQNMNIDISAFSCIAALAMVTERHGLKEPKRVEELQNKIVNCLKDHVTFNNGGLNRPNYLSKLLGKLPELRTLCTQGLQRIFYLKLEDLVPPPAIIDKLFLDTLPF
Myc proto-oncogene protein (Homo sapiens), sequence (P01106 whole entry, looked up): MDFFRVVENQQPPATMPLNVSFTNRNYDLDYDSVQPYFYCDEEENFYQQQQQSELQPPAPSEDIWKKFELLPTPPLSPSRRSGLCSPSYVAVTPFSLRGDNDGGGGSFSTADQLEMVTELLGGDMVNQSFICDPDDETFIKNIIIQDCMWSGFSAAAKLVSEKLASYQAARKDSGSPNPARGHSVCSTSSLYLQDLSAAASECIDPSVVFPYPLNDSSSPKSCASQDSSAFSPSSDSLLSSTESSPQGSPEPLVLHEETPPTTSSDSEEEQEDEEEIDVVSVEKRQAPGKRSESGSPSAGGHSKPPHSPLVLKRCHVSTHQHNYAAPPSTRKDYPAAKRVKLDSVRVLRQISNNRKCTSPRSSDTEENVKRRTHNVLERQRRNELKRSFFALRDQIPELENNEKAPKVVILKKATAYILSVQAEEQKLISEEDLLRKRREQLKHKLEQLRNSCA
Bile acid receptor (Homo sapiens), sequence (Q96RI1 whole entry, looked up, the tested form may be a part): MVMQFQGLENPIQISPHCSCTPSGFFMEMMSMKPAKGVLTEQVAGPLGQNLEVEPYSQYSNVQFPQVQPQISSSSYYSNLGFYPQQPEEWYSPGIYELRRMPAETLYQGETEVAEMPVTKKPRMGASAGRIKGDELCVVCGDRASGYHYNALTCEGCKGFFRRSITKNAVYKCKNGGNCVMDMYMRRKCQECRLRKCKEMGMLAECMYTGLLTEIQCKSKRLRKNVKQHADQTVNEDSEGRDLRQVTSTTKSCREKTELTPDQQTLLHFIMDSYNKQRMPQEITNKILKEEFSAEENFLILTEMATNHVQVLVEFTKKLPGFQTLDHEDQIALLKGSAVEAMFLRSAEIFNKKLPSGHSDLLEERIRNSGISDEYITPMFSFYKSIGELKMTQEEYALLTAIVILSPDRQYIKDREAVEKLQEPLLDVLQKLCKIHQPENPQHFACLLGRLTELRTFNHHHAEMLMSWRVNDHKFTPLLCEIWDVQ

Nc1ccc(NCCO)c([N+](=O)[O-])c1
active: [11] 24.1 µM
inactive: [1] | [2] | [3] | [4] | [5] | [6] | [7] | [8] | [9] | [10] | [12] | [13]

CCCCCCC(C)(C)S
inactive: [1] | [2] | [3] | [5] | [14] | [6] | [7] | [8] | [9] | [10] | [15] | [11] | [12]

CCCCCCCCCCCCS(=O)(=O)Cl
inactive: [1] | [16] | [4] | [14] | [7] | [8] | [9] | [10] | [15] | [11] | [12] | [13]

CCCC(C)C(O)CC (stereo not given)
inactive: [1] | [2] | [3] | [7] | [8] | [9] | [10] | [12] | [13]

COC(=O)c1cccnc1
inactive: [1] | [2] | [4] | [5] | [14] | [7] | [8] | [9] | [10] | [15] | [11] | [12] | [13]

Clc1ccc(C(c2ccccc2Cl)C(Cl)Cl)cc1 (stereo not given)
active: [8] 44.2 µM | [9] 34.7 µM | [15] 100 µM | [11] 52 µM | [12] 26.7 µM
inactive: [1] | [16] | [5] | [14] | [7] | [10] | [13]

C=CC(=C)CCCC(C)(C)OC(C)=O
inactive: [1] | [2] | [3] | [4] | [5] | [8] | [9] | [10] | [15] | [11] | [12]

CCCCCCCCc1ccc(S(=O)(=O)O)cc1
inactive: [1] | [16] | [14] | [6] | [10] | [12] | [13]
active: [7] 166 µM | [8] 146 µM | [9] 185 µM | [15] 130 µM | [11] 99.5 µM

C[C@H]1O[C@@H](O[C@H]2[C@@H](O)C[C@H](O[C@H]3[C@@H](O)C[C@H](O[C@H]4CC[C@@]5(C)[C@H](CC[C@@H]6[C@@H]5C[C@@H](O)[C@]5(C)[C@@H](C7=CC(=O)OC7)CC[C@]65O)C4)O[C@@H]3C)O[C@@H]2C)C[C@H](O)[C@@H]1O
inactive: [1] | [2] | [3] | [4] | [14] | [6] | [10]
active: [7] 0.428 µM | [8] 0.00312 µM | [15] 0.348 µM | [11] 0.613 µM | [12] 0.133 µM

C=C(C)[C@@H]1CC=C(C)C(=O)C1
active: [11] 45.4 µM
inactive: [1] | [2] | [3] | [4] | [14] | [6] | [7] | [8] | [9] | [10] | [15] | [12]
